This note sets out measurements from PubChem BioAssay (EPA / NIEHS).

Records with an inconclusive call do not appear. Calls of active or inactive are those of the source. Rule for the calls, unless noted: active = hit-call score of the fitted dose curve at least 0.9, where 1 is the maximum; inconclusive = response in the unintended direction; inactive = score below 0.9.

The first assay relates to Thyroperoxidase (TPO), gene 54314. In words: CCTE_Simmons_AUR_rTPO: CCTE's Amplex UltraRed Assay for Thyroperoxidase (TPO) Inhibition, Simmons Lab (AID 2283662).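 For AC50: potency for loss of signal meaning inhibition of peroxidase activity.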 The essentials:
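Endpoint is decreased Amplex UltraRed fluorescence after a 30-min, 37C reaction of rat thyroid microsomes with 300 uM H2O2. Eight test concentrations (5 nM–87.5 uM final) in 0.5% DMSO, three biological replicates each.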
Regarding `Cc1ccc2ccccc2c1C`, the AC50 – broadly, the concentration giving half of the maximal activity seen – is 34.3 µM (active).

Consider `CCOC(=O)Nc1cccc(OC(=O)Nc2ccccc2)c1`, for which the AC50 was 1.38 µM (active). Still for that read-out and setting: then `CC(C)c1cccc(C(C)C)c1O`, with 10.3 µM (active). In the case of `Clc1ccc(C2(Cn3cncn3)CC(Br)CO2)c(Cl)c1` (centres undefined), the call was inactive. Turning to `C[C@H]1CCCC(=O)CCC/C=C/c2cc(O)cc(O)c2C(=O)O1`, the AC50 was 3.47 µM (active).

For `NNC(=S)NN`, the AC50 is 0.205 µM (active).

Turning to `Cc1ccc(N)cc1Cl`, the AC50 is 0.0109 µM (active). With `CC1(C)Cc2cccc(O)c2O1`, the AC50 is 12.2 µM (active).

As to `CCCCCCCCSC(=O)Oc1cc(Cl)nnc1-c1ccccc1`, the AC50 is 43.8 µM (active). For `CCC1(c2ccc(N)cc2)CCC(=O)NC1=O` (centres undefined), the AC50 is 0.935 µM (active).

As for `CC1(C)CCC(Cc2ccc(Cl)cc2)C1(O)Cn1cncn1` (centres undefined), the call was inactive.

Consider `Clc1ccc(COC(Cn2ccnc2)c2ccc(Cl)cc2Cl)cc1` (centres undefined), for which the AC50 is 43.8 µM (active). Still for that read-out and setting: then `COP(=S)(OC)Oc1ccc(Sc2ccc(OP(=S)(OC)OC)cc2)cc1`, with 11.6 µM (active); and `COP(=O)(OC)O/C(=C\Cl)c1cc(Cl)c(Cl)cc1Cl`, with 48.3 µM (active); and `OCc1ccco1`, with 28.5 µM (active).

As to `CC(C)(c1ccc(OCC2CO2)cc1)c1ccc(OCC2CO2)cc1` (centres undefined), the AC50 is 43.5 µM (active).

Test system in the next assay: not listed separately
In words: CCTE_Simmons_CellTiterGLO_HEK293T: Viability Assessment in CCTE's Assays for Thyroperoxidase (TPO) Inhibition, Simmons Lab (AID 2283665).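 For AC50: cells exposed to compound for 24 h before readout; actives reduce ATP signal below DMSO vehicle meaning cytotoxicity.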 The essentials: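 HEK293T, 10 000 cells/well, DMEM + 1% FBS; 8-pt titration 5 nM–87.5 uM [final], 0.5% DMSO; 24 hr, 37C, 5% CO2; CellTiter-Glo luminescence; n=3 biological replicates.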
On the technique in general: In ATP-based viability assays light output follows the ATP content of the culture.
In the case of `Cc1ccc2ccccc2c1C`, the AC50 was 17.4 µM (active). Same read-out and setting: then `CCOC(=O)Nc1cccc(OC(=O)Nc2ccccc2)c1`, with 16.6 µM (active). Still for that read-out and setting: then `CC(C)c1cccc(C(C)C)c1O`, with 84.6 µM (active); and `Clc1ccc(C2(Cn3cncn3)CC(Br)CO2)c(Cl)c1` (centres undefined), with 95.2 µM (active); and `C[C@H]1CCCC(=O)CCC/C=C/c2cc(O)cc(O)c2C(=O)O1`, with 89.2 µM (active).

For `NNC(=S)NN`, the outcome was inactive. Turning to `Cc1ccc(N)cc1Cl`, the AC50 was 18.4 µM (active).

Consider `CCCCCCCCSC(=O)Oc1cc(Cl)nnc1-c1ccccc1`, for which the outcome was inactive. Take `CC1(C)CCC(Cc2ccc(Cl)cc2)C1(O)Cn1cncn1` (centres undefined): the AC50 was 89 µM (active). Turning to `Clc1ccc(COC(Cn2ccnc2)c2ccc(Cl)cc2Cl)cc1` (centres undefined), the concentration at half-maximal activity (AC50) was 22.4 µM (active). Still for that read-out and setting: then `COP(=O)(OC)O/C(=C\Cl)c1cc(Cl)c(Cl)cc1Cl`, with 25 µM (active). As to `OCc1ccco1`, the call was inactive. Consider `CC(C)(c1ccc(OCC2CO2)cc1)c1ccc(OCC2CO2)cc1` (centres undefined), for which the AC50 was 83.7 µM (active).

Read-out in another assay: not listed separately
In words: CEETOX_H295R_MTT_cell_viability: Viability Assessment in the CeeTox HT-H295R MTT Assay (AID 2283718; active = hit-call score of the fitted dose curve at least 0.9, where 1 is the maximum; inactive = score below 0.9;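 for AC50: curve fitted both ways so AC50 may mark viability loss or gain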). The method, boiled down:
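Human H295R adrenal cells, prestimulated 48 h with 10 uM forskolin, were exposed 48 h to chemicals in 0.1% DMSO. Viability was measured in the same wells by MTT (0.5 mg/ml, 4 h, 37 C), absorbance 570/650 nm, as percent of controls.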
In the case of `CCOP(=S)(OCC)SCCS(=O)(=O)CC`, the outcome was inactive. On to `C1CCC(NC2CCCCC2)CC1`, for which the compound was called inactive. For `O=C(Cc1ccccc1)c1ccccc1`, the compound was classed as inactive. With `CN(CCCC(=O)c1cccnc1)N=O`, the outcome was inactive.

Take `C[C@H]1CCCC(=O)CCC/C=C/c2cc(O)cc(O)c2C(=O)O1`: the AC50 was 69.8 µM (active). As for `NNC(=S)NN`, the compound was classed as inactive. As for `c1cc[c]([Hg][c]2ccccc2)cc1`, the AC50 was 24.7 µM (active). Consider `Fc1ccc(C2(Cn3cncn3)OC2c2ccccc2Cl)cc1` (centres undefined), for which the call was inactive. Still for that read-out and setting: then `CCCCCCCCC(=O)NCc1ccc(O)c(OC)c1`, with “inactive”; and `Oc1ccc(-c2ccccc2)cc1`, with “inactive”; and `C(=NC1CCCCC1)=NC1CCCCC1`, with “inactive”.

Consider `CCC1(c2ccc(N)cc2)CCC(=O)NC1=O` (centres undefined), for which the outcome was inactive.

Take `CC1(C)CCC(Cc2ccc(Cl)cc2)C1(O)Cn1cncn1` (centres undefined): the outcome was inactive. On to `O=C(OC1CCCCC1)c1ccccc1C(=O)OC1CCCCC1`, for which the AC50 was 28.6 µM (active).

As for `C=CC(=O)N(C)C`, the compound was classed as inactive. As to `ClC(Cl)=C(Cl)C(Cl)=C(Cl)Cl`, the compound was classed as inactive. On the same count and under the same terms, then `COP(=O)(OC)O/C(=C\Cl)c1cc(Cl)c(Cl)cc1Cl`, with “inactive”. Turning to `CC(C)OC(=O)Nc1ccccc1`, the AC50 is 2.64 µM (active). In the case of `Nc1ccc(-c2ccc(N)c(Cl)c2)cc1Cl`, the result was inactive. On to `C[C@]12CC[C@H](O)CC1=CC[C@@H]1[C@@H]2CC[C@]2(C)C(=O)CC[C@@H]12`, for which the call was inactive.
